Results from the emibetuzumab library of Makowski et al. (2022).
The other results are listed elsewhere or left out. No count for the full screen is at hand.

B1: VH:VL chains; a variant is named by its letters at X, in order (parent)
chain 1: QVQLVQSGAEVKKPGASVKVSCKASGYTFTDYXMHWVRQAPGQGLEWMGXVNPNXXXTTYNQKFEGRVTMTTDTSTSTAYMELRSLRSDDTAVYYCARXNXLDXWGQGTTVTVSS
chain 2: DIQMTQSPSSLSASVGDRVTITCSVSSSVSSIYLHWYQQKPGKAPKLLIYSTSNLASGVPSRFSGSGSGTDFTLTISSLQPEDFATYYCQVYSGYPLTFGGGTKVEIK

Variants of: B1
Assay: yeast display scFab, FACS + sequencing
Conditions: with MET
Summary of the method: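 Round-3 sorted and input populations from a heavy-chain CDR mutant scFab yeast library were deep sequenced in two replicates. Sorting used FACS on cells labelled for 3 h at room temperature with 1 nM HGFR-Fc and anti-Myc in PBSB with 1% milk, keeping the top 50% antigen-positive cells. Any sequence seen in both antigen-positive samples was called a binder, while one seen only in the input was called a non-binder.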

Variant	antigen binding call
VARETDVA	no binding
VKGRGFAA	no binding
VKGRGSWA	binds
VKGRGAWA	binds
VKTGGSWA	no binding
DEGRGSWA	no binding
VKGRGDAA	no binding
VTRGADGV	no binding
VAGGDFGV	no binding
SAGTGSWD	no binding
FRGKGASD	binds
SKKRGSWD	binds
SKKTGSVD	no binding
SKGKGSWD	binds
FRGKGSWD	binds
VEAGDDWV	no binding
SGRGNDGV	no binding
DTGGDDWF	no binding
DAGGGDAV	no binding
FAGTGSWD	no binding
YAGTGFVD	no binding
FRGTGFVD	binds
FKGKGSWD	binds
FRGKGAWD	binds

Variant	antigen binding call
FRGTSFGD chain 1 T58I	no binding
YKGKGSWD	binds
AAGGNAWS chain 1 G66S	no binding
DGGKGAVD	no binding
FRGKGAVD	binds
YKGGSSAA	binds
YKGRSAAA	binds
DKGGSDVA	no binding
FKGGSSAA	no binding
DKGGSAVV	no binding
YKGGSAAA	binds
DKGEGAAA	no binding
DEGGTDVF	no binding
DGGKNDWV	no binding
DAGGASSS	no binding
YTERNFGV	no binding
FRARSSGF	binds
FRGGGSGF	binds
DRAGDSGF	no binding
FRGRGSGF	binds
FRGADSGF chain 1 R98K	no binding
FTARSAGF	no binding
FRAGGSLF	binds
FRGRDFLF	no binding

Variant	antigen binding call
DGGKNSVD	no binding
VEGGGFSV	no binding
VEAGDDAV	no binding
ATAGSDGV	no binding
DAARGDGA	no binding
VKGRSDVY	no binding
FRGRGALF	binds
FRGRGSVF	binds
FRGRGSLF	binds
FRKRGSVF	binds
ARAAGDVF	no binding
YRGAGSGY	binds
YRGAGSGS	binds
YRGGSSGY	binds
YRGAGSGD	binds
AERRDDGA	no binding
VAGGGAGV	no binding
YAGGDDSA	no binding
VTTKSFGV	no binding
YRGAGAWS	binds
ARGAGYGS	no binding
YRGAGAVS	binds
YRGAGYGS	no binding
YRGAGAVY	binds

Variant	antigen binding call
YRGAGAGS	binds
YAGAGAVY	no binding
DEETNSGA	no binding
AREGDDVA	no binding
YRGGGSGS	binds
YTGTSAVS	no binding
YARRAAVS	no binding
YRGRAAVS	binds
YRGGGFAD	binds
YRGRGFAD	binds
YAAGGFAY	no binding
YKGAAFAD	no binding
YRGRGYAY	binds
YRGRGFAY	binds
VATGDDVA	no binding
SATKTVVV	no binding
VTGEDSGV	no binding
YKGRGFAY	binds
SKGASFAY	no binding
DTGTGDSA	no binding
DAGGGDVV	no binding
VEGGNDGA	no binding
YAGGGDWA	no binding
DREEGDVV	no binding

Variant	antigen binding call
YRKGSSGV	binds
YRKRGDVV	binds
YRKRGSLV	binds
YRKRGSVV	binds
DAGGDDGA	no binding
AARADAVY	no binding
DARETFLD	no binding
SGREGDWD	no binding
YRKGGSGV	binds
VRKGGSGV	binds
YRKRGVGV	no binding
YRKRGSGV	binds
VEKGGSGV	no binding
YRKRGSLY	binds
DGGGASSA	no binding
YTAGSDGA	no binding
SEARSDAD	no binding
VEGGGDVY	no binding
VAEKGDGV	no binding
VTAGDDGV	no binding
VKRGDDVV	no binding
YKRGSAGF	binds
YKRGDAVF	binds
VGGGAAGF	no binding

Variant	antigen binding call
YKRGSSGF	binds
YGTAAFGF	no binding
YARADDVF	no binding
YKKGAAGF	binds
FGKGGFGY	no binding
YARADSGD	no binding
YATEDSGF	binds
YAARASGF	no binding
YKRGDSGF	binds
AGTKADVV chain 1 G108S	no binding
VKGKGDVY	no binding
DATGGSSY	no binding
YKTKGSSY	binds
YKGKGSSY	binds
YKGKGSLY	binds
VGTKGSSA	no binding
FKGKGSAD	binds
FKGRGSAA	binds
YRGKSSAD	binds
FRAKGSAD	binds
FRGKGSAD	binds
YAGKTSAD	no binding
DAAGASVD	no binding
YTKGTSVA chain 1 E65K	no binding

Variant	antigen binding call
DKEGGFGV	no binding
DEGGTDGS	no binding
SRATAYSD	no binding
YRGKGSAD	binds
VEGAADVD	no binding
VTGGGASF	no binding
YRKGGSVS	binds
YRKRGSVF	binds
YRKGSSVS	binds
DTKGDSVS	no binding
YRTRSSVS	binds
VEGTSSLD	no binding
FRGEGAVS	binds
FAATDSVS	no binding
FRGEGSVS	binds
YRGEGAVS	binds
FKGEGFGS	no binding
VGGTSALD	no binding
VRRGGALD	binds
VRKRGALD	binds
VTERSALD	no binding
VEEEGALD	no binding
VKEKGALD	no binding
VRRRGALD	binds

Variant	antigen binding call
ATGEADAS	no binding
DAEATSWV	no binding
DTGTGAGD	no binding
AEEKGSGD	no binding
VRTEDSWA	no binding
YATKGAWA	no binding
VRTEDDVA	no binding
VRGKGASA	binds
VKGKGASA	no binding
YKGKGAWA	binds
VRTEDAWA	binds
YRGKGAWA	binds
VARADSGV	no binding
VEAGDAAV	no binding
YKGKGSWA	binds
VEGGGAWA	no binding
YRGKSSWA	binds
YEGTGSWA	no binding
YRGKGSWA	binds
VRGGDDWA	no binding
VRGKGAWA	binds
DAARGDAA	no binding
YRGAGAWV	binds
DTGTGAGV	no binding

Variant	antigen binding call
YRGAGSGV	binds
VTGTGAGV	no binding
YRGAGAGV	binds
YRGTGAGV	binds
YETGNVWF	no binding
DKEGGAVV	no binding
DAGGGDWV	no binding
VTTRADVF	no binding
DGGRAFWF	no binding
VARKGVGV	no binding
YRGAGALV	binds
YTGTSDWV	no binding
YRRGSASV	binds
VKEADAWV	no binding
YARADSSV	no binding
YKRRDAWV	no binding
YKRGSAWV	binds
YRRGSSSV	binds
YTRGSAWV	no binding
YKRGSASV	binds
